Results on 35 compounds are retold here after PubChem BioAssay.

Molecules are shown by their SMILES.
Further: test concentration not given here.

The first experiment is described as follows: compound effects on hepatocellular carcinoma cell viability – HepG2, calcein-AM fluorescence, 48 h, basal, profiling panel (AID 1164). The conditions noted are these: higher = more signal.
Turning to `CO[C@H]1O[C@H](CO)[C@@H](OC(=O)Nc2ccc(Oc3ccccc3)cc2)[C@H](OC(=O)Nc2ccc3c(c2)OCO3)[C@@H]1OC(=O)Nc1ccc2c(c1)OCO2`, the z-score was -0.845. With `C=C(CCCC)/C(=C/C[C@@H](OC(C)=O)c1ccccc1OCCO)c1cc(C(=O)OC)ccc1OC`, the z-score was 0.741. Still for that read-out and setting: the figure for `C=CCC(OC(C)=O)[C@@H]1[C@@H](N(Cc2cc3ccccc3o2)C(=O)Cc2ccc(OC)cc2)c2cc(OCCCO)ccc2N1C(=O)c1ccc2ccccc2c1` (stereo not given in full) is 0.663; for `O=C1C2C=CC(C(O)c3c(F)cccc3Cl)N(Nc3ccccc3F)C2C(=O)N1c1ccccc1` (stereo not given) it is -0.257. In the case of `CN(C)C(=O)[C@]1(Cc2ccccc2)N=C(c2ccc(OCCCO)cc2)O[C@@H]1c1ccccc1N=[N+]=[N-]`, the z-score was -0.987.

A short description of the next experiment: compound effects on multiple myeloma cell viability – MM1S, calcein-AM fluorescence, 48 h, basal, profiling panel (AID 1165). The conditions noted are these: higher = more signal.
With `O=C(CS)NCCCCCNC(=O)[C@@H]1C[C@@H]2C(=O)NCC(=O)N2[C@@H]1c1cccc(OCCO)c1`, the z-score is 0.231. `O=C(CS)NCCCCCNC(=O)[C@H]1C[C@H]2C(=O)NCC(=O)N2[C@H]1c1cccc(OCCO)c1`: the z-score was 0.304.

As for `CN(C)CCCCNC(=O)[C@@H]1C[C@@H]2C(=O)N[C@@H](CCCCN)C(=O)N2[C@@H]1c1ccc(O)cc1`, the z-score is -0.388. The same measure, in the same setting: the figure for `COc1ccc(CCNC(=O)[C@@]2(C)c3ccccc3C(=O)N(c3ccc(C)cn3)[C@H]2c2ccc(CO)cc2)cc1` is -0.64; for `O=C(NCCN1CCOCC1)[C@@H]1c2ccccc2C(=O)N(Cc2cc(C(F)(F)F)cc(C(F)(F)F)c2)[C@H]1c1ccc(CO)cc1` it is 0.266; for `O=C(NCc1ccccc1)[C@@H]1c2ccccc2C(=O)N(C2Cc3ccccc3C2)[C@H]1c1ccc(CO)cc1` it is 0.0344. The same measure, in the same setting: the figure for `COCCOC(=O)N1C(=O)[C@@]2(c3cc(C#CC4(O)CCCCCC4)ccc31)[C@H](C(=O)Nc1nc3ccccc3s1)[C@H]1C(=O)O[C@H](c3ccccc3)[C@H](c3ccccc3)N1[C@@H]2c1ccccc1OCCO` is -2.18; for `CC1CC/C=C\[C@H]2OC34C=CCN(c5ccc6ccccc6c5)C(=O)[C@H]3N(CCO)C(=O)[C@@H]4C2C(=O)O1` (stereo not given in full) it is 1.01; for `O=C1O[C@@H](c2ccccc2)[C@@H](c2ccccc2)N2[C@@H](c3ccc(OCCO)cc3)[C@]3(C(=O)Nc4ccc(C#CCCO)cc43)[C@@H](C(=O)NC[C@H](O)c3ccccc3)[C@H]12` it is -0.301. For the compound `O=C1OCCC/C=C\[C@H]2OC34C=CCN(c5ccc6ccccc6c5)C(=O)[C@H]3N(CCCCCO)C(=O)[C@@H]4C12` (stereo not given in full), the z-score is 0.0795. Same read-out and setting: to `CC(C)CNC(=O)[C@@]1(Cc2ccccc2I)c2ccccc2C(=O)N(Cc2ccccc2C(F)(F)F)[C@H]1c1ccc(CO)cc1` belongs -0.722; to `C#CCOc1ccc(C[C@@H](C(=O)OC)N(CC#C)[C@@H](/C=C/C2CC2)[C@H](O)Cc2ccccc2)cc1`, -2.3.

Consider `CCOC(=O)[C@H]1C/C=C/C[C@H](C(=O)OCC)C(=O)O[C@H]2[C@@H](OC)O[C@H](CO)[C@@H](OC(=O)c3ccc(Br)cc3)[C@@H]2OC1=O`, for which the z-score was -3.12. On to `O=C1[C@@]23C=C(Br)[C@H](C[C@@H]2COC3)[C@]12CO2`, for which the z-score is -3.17. The same measure, in the same setting: to `O=C1NC(=O)C2C1C=CC(C(O)c1ccc(-c3ccccc3)s1)N2Nc1ccc(Cl)cc1Cl` (stereo not given) belongs -3.61; to `C=C(C(=O)CC[C@H](OC(C)=O)c1ccccc1OCCO)C(C)C`, -0.899; to `O=C1C2C=CC(C(O)COCc3ccccc3)N(Nc3ccc([N+](=O)[O-])cc3)C2C(=O)N1c1ccccc1` (stereo not given), -0.105. With `COCC(=C=CC[C@H](O)c1cccc(OCCO)c1)CCO`, the z-score is 0.269. Turning to `NCCCCCCNC(=O)[C@H]1C[C@H]2C(=O)N[C@@H](Cc3ccccc3)C(=O)N2[C@H]1c1cccc(OCCO)c1`, the z-score was 0.456. Still for that read-out and setting: to `CCCCCN1CC=CC23O[C@@H]4C=CCOC(=O)[C@@H]4[C@H]2C(=O)N(C(C)CO)[C@@H]3C1=O` (stereo not given in full) belongs -0.425; to `CC(c1ccccc1)C(O)C1C=CC2C(=O)N(C)C(=O)C2N1NC(=O)OC(C)(C)C` (stereo not given), -0.391; to `COCCCNC(=O)[C@@H]1c2ccccc2C(=O)N(Cc2ccccc2)[C@H]1c1ccc(CO)cc1`, 0.239. Same read-out and setting: the figure for `COCCOC(=O)N1C(=O)[C@@]2(c3cc(C#CCCO)ccc31)[C@H](c1ccc(OCCO)cc1)N1[C@H](c3ccccc3)[C@H](c3ccccc3)OC(=O)[C@H]1[C@@H]2C(N)=O` is -0.109.

Regarding `COc1ccc(C(=O)Nc2ccc(CN3C(=O)[C@]4(O[C@H](CC(=O)N5CCC[C@H]5CO)[C@@H]([Si](C)(C)c5ccc(OC)cc5)[C@@H]4C)c4ccccc43)cc2)cc1`, the z-score is -2.83. On the same count and under the same terms, to `C=CC[C@]1(C(N)=O)COC(c2ccc(OCCCO)cc2)=N1` belongs 0.327; to `COC(=O)[C@@]1(Cc2ccccc2)[C@H]2c3cc(C(=O)N(C)C)n(CCc4c[nH]c5ccc(O)cc45)c3C[C@H]2CN1C(=O)c1ccccc1`, -0.988.

With `COc1ccc(C#Cc2ccc3c(c2)[C@]2(C(=O)N3)[C@H](c3ccc(O)cc3)N3[C@H](c4ccccc4)[C@H](c4ccccc4)OC(=O)[C@H]3[C@@H]2C(=O)N2CCc3cc(OC)c(OC)cc3C2)cc1`, the z-score was -0.405.

Consider `O=C1OCCC=C[C@H]2OC34C=CCN(Cn5nnc6ccccc65)C(=O)[C@H]3N(CCO)C(=O)[C@@H]4C12` (stereo not given in full), for which the z-score is 0.897. For the compound `CC(C)Cc1ccc(CN2CC[C@@H](N)C2)cc1`, the z-score is -3.15. On the same count and under the same terms, the figure for `C[N+](C)(C)CCCCCCNC(=O)[C@H]1C[C@H]2C(=O)N[C@@H](Cc3ccccc3)C(=O)N2[C@H]1c1cccc(OCCO)c1` is 0.245. With `CO[C@H]1O[C@H](CO)[C@@H](OC(=O)Nc2ccc(Oc3ccccc3)cc2)[C@H](OC(=O)Nc2ccc3c(c2)OCO3)[C@@H]1OC(=O)Nc1ccc2c(c1)OCO2`, the z-score is -2.21. Still for that read-out and setting: to `C=C(CCCC)/C(=C/C[C@@H](OC(C)=O)c1ccccc1OCCO)c1cc(C(=O)OC)ccc1OC` belongs -2.54; to `C=CCC(OC(C)=O)[C@@H]1[C@@H](N(Cc2cc3ccccc3o2)C(=O)Cc2ccc(OC)cc2)c2cc(OCCCO)ccc2N1C(=O)c1ccc2ccccc2c1` (stereo not given in full), 0.817. On the same count and under the same terms, to `O=C1C2C=CC(C(O)c3c(F)cccc3Cl)N(Nc3ccccc3F)C2C(=O)N1c1ccccc1` (stereo not given) belongs 0.278; to `CN(C)C(=O)[C@]1(Cc2ccccc2)N=C(c2ccc(OCCCO)cc2)O[C@@H]1c1ccccc1N=[N+]=[N-]`, -3.2.
